Source: PubChem BioAssay
Rows were chosen to be rich in hits. Some 18% of all compounds tested hit in one or more screens of this group.
TDP1 block – qHTS Assay for Inhibitors of Tyrosyl-DNA Phosphodiesterase (TDP1). Potency, µM (doses to about 130 µM), for the others: at the highest dose activity change, negative = inhibition, most hits filed as inhibitors. 0.28% of 350,000 active. recombinant TDP1, AlphaScreen DNA substrate cleavage. AID 485290, 2010. Tyrosyl-DNA phosphodiesterase 1 (Homo sapiens), Q9NUW8; further: nearly all actives have a fitted effect of over 40% in size
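Compounds were preincubated with Tdp1 (1 nM final) for 15 min at room temperature before substrate (15 nM final) started a 5 min reaction; beads (10 ug/ml final) were then added for 10 min before AlphaScreen detection.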
TDP1 cell noCPT – qHTS for Inhibitors of human tyrosyl-DNA phosphodiesterase 1 (TDP1): qHTS in cells in absence of CPT. Potency, µM (series often up to 46.2 µM), for inactives: top-dose activity change, negative = growth inhibition, hits mostly inhibitors. 15% of 420,000 active. DT40 Tdp1-/- hTDP1 cells, no CPT, ATP luminescence, 48 h; further: nearly all actives have a fitted effect of over 55% in size
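Chicken DT40 Tdp1-/- cells stably complemented with human TDP1 were seeded at 400 cells/well with DMSO in place of 20 nM camptothecin. After compound pinning, cells grew at least 48 hr at 37 °C; viability read by CellTiter-Glo luminescence.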
DT40 TDP1 CPT – qHTS for Inhibitors of human tyrosyl-DNA phosphodiesterase 1 (TDP1): qHTS in cells in presence of CPT; chicken DT40 Tdp1-/-;hTDP1 cells + 20 nM CPT, ATP luminescence, 48 h; Potency, µM (titrated, usually from 46.2 µM), inactives show at the top dose activity change, negative = growth inhibition, most hits filed as inhibitors; 12% of 420,000 active; AID 686979, 2013; further: nearly all actives have a fitted effect of over 55% in size
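Chicken DT40 Tdp1-/- cells complemented with human TDP1, 400 cells/well, exposed to compounds plus 20 nM camptothecin for at least 48 h at 37 C; viability read as ATP content by CellTiter-Glo luminescence.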
PLK1 PBD block – qHTS for Inhibitors of PLK1-PDB (polo-like kinase 1 - polo-box domain): Primary Screen | Serine/threonine-protein kinase PLK1 (Homo sapiens), P53350 | Plk1 PBD binding of FITC phosphopeptide, fluorescence polarization | Potency, µM, without a hit: max response, negative = inhibition, usual class: inhibitors | 2.8% of 360,000 active | AID 720504, 2013; further: series mostly up to about 57 µM; nearly all actives have a fitted effect of over 65% in size
GCN5L2 inh – qHTS Assay for Inhibitors of GCN5L2. AID 504327, 2011. 0.21% of 390,000 active. GCN5L2 HAT assay, ThioGlo1 CoA-SH fluorescence. Potency, µM (titrated, usually from 58.9 µM), without a hit: top-dose activity change, negative = inhibition, hits mostly inhibitors. Histone acetyltransferase KAT2A (Homo sapiens), Q92830
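Enzyme at 20nM final was mixed with library compounds for 15 min at room temperature. Peptide H3(1-25) at 75uM, acetyl-CoA at 70uM and ThioGlo1 at 50uM were then added. Plates were read immediately and after 20 min (Ex340nm/Em540nm).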
VDR inhibitor – Inhibitors of the vitamin D receptor (VDR): qHTS; Vitamin D3 receptor (Homo sapiens), P11473; VDR-SRC2-3 peptide fluorescence polarization, 2 h; Potency, µM, without a hit: max response, negative = inhibition, actives largely listed as inhibitors; 0.93% of 400,000 active
Target sequence (P11473 whole entry, looked up): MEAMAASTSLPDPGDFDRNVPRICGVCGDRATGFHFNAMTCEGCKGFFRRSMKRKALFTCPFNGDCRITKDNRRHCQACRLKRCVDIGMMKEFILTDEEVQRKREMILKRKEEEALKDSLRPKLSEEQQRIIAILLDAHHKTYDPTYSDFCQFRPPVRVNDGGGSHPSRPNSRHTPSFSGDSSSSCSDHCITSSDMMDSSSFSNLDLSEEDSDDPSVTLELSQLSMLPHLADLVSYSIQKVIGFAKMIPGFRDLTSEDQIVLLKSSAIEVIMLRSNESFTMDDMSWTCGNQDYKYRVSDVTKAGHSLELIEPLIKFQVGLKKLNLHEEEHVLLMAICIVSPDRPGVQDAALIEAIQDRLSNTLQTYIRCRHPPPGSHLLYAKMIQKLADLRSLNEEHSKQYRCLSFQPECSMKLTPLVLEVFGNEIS
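Reagent solutions, kept cold and dark, are dispensed first; compounds are then pinned in at 23 nl, plates briefly spun, and incubated 2 h at ambient temperature. Inhibition of VDR–SRC2-3 peptide binding is read by fluorescence polarization.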
* marks the source's active call; other numbers are inactive results; ? = inconclusive; / = no result shown; [ ] = dose if it differs, or a comment. The call rests on the fitted dose curve; in most records, active means well fitted curve in the direction sought with a large enough effect; inconclusive means small, poorly fitted or top-dose-only effect, or another doubt; inactive means no such curve, though single readings can be large; an effect the other way counts as inactive or inconclusive. On the % scale 0 is the no-effect control and ±100 the full control effect; potency means the concentration at half of the fitted maximal effect.

SMILES	TDP1 block	TDP1 cell noCPT	DT40 TDP1 CPT	PLK1 PBD block	GCN5L2 inh	VDR inhibitor
CC(C)Cc1cc(CN2CCC(CO)(Cc3ccccc3)CC2)[nH]n1	0%	-11%	?	4%	-2%	21%
c1ccc(Cn2ncc3c(N4CCCCC4)ncnc32)cc1	6%	?	?	-7%	0%	12%
COC(=O)c1cnn(-c2ccc(C(=O)Nc3cccc(C(C)=O)c3)cc2)c1N	/	5%	2%	/	0%	-1%
CCn1cc(C(=O)NCCCN2CCCC(C)C2)c(=O)c2cc(S(=O)(=O)N3CCc4ccccc4C3)ccc21 (stereo not given)	3%	?	23µM*	-8%	1%	-5%
CCOc1ccccc1N(CC(=O)NC(C)(C)C)C(=O)CCC(=O)Nc1nccs1	/	-1%	5%	2%	-2%	-2%
COc1ccc(-c2nnc(SCc3nc4ccccc4s3)n2C(C)C)cc1	-1%	21µM*	?	-8%	-3%	-1%
Cc1ccc(S(=O)(=O)Nc2cc(C(=O)NCCN3CCCC3)ccc2N2CCCCC2)cc1	2%	16µM*	21µM*	-8%	-28%	11%
O=[N+]([O-])c1ccc(COc2ccc(CN3CCOCC3)cc2)cc1	/	23µM*	?	-4%	/	0%
CCCOc1ccc(NC(=O)CC2C(=O)N(c3ccccc3)C(=O)N2Cc2ccc(F)cc2)cc1 (stereo not given)	8%	21µM*	16µM*	/	-1%	6%
OCc1ccccc1O	11%[56.1 µM]	-5%	13%	/	4%	0%
O=C1c2ccccc2C(=O)N1CCc1ccccc1	/	?	?	27µM*	/	-22%
Cc1cc(C)cc(NC(=S)NCCSc2ccc(Cl)cc2)c1	-3%	21µM*	?	-15%	-1%	-11%
COc1ccc(Cl)cc1NC(=S)N1CCN(c2ccccn2)CC1	1%	?	?	-7%	-1%	-4%
COc1cccc(/C=N/Nc2cc(-n3nc(C)cc3-c3ccccc3)ncn2)c1O	-2%	0.65µM*	0.82µM*	3%	-4%	4%
Cc1noc(C)c1COc1ccc(C(=O)O)cc1	6%	-11%	-10%	-4%	2%	17%
O=C1N=C(N2CCOCC2)SC1=Cc1ccco1	/	-19%	4%	-8%	/	-11%
Cc1oc2ccc(O)c(CN3CCN(C)CC3)c2c1C(=O)Nc1ccc(C(C)C)cc1	2%	21µM*	16µM*	/	-6%	16%
COC(=O)/C(=C(/F)SCC(C)=O)C(F)(F)F	-1%	/	/	/	-8%	/
O=[N+]([O-])c1ccc(CSc2ncnc3c2ncn3[C@@H]2O[C@H](CO)[C@@H](O)[C@H]2O)cc1	/	13µM*	?	-9%	-11%	?
CN(C)CCCNc1nc2cc(-c3ccc(C(=O)N4CCN(C)CC4)cc3)sc2c(=O)n1C	/	?	-1%	-3%	/	/
CCOc1ccc(-n2c(C)c3c(C)nnc(C)c3c2C)cc1	/	2.1µM*	2.9µM*	-9%	/	/
CC(C)NC(=S)Nc1ccc2nc3n(c(=O)c2c1)CCCCC3	-3%	-8%	4%	-9%	9%	-10%
O=C(CCc1ccccn1)NC1CCCc2c1cnn2-c1ccc(F)cc1F (stereo not given)	5%	?	-25%	-1%	-1%	-25%
